Usually remaining activity stands for the signal under treatment as a percentage of the control signal. For orientation: viability means a read-out of living cells in per cent, often relative to untreated cells.

This note sets out measurements from PubChem BioAssay.

Experiment [1] has as its system Aerobactin synthetase IucA (Klebsiella pneumoniae). Description: IucA aerobactin synthetase inhibitors, biochemical, Tocris library, absorbance (AID 1345561; call rule not given here;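 further: 100% = enzyme without compound and 0% = no enzyme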). Particulars: purified IucA enzyme assay, absorbance (OD) read-out; stronger effect = lower value;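 tested at 8 µM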.
A short description of experiment [2]: sensitizers of A549 cells to miR-34 induction, primary screen, imaging, A549 dox-inducible miR-34, nuclei and caspase counts (AID 1347080). The following applies: A549 miR-34 inducible, Hoechst nuclei count, 48 h.
Experiment [3] can be described thus: viability rescue of complex I mutant cybrids, primary screen, cell-based, galactose medium, ATP luminescence (AID 1645843;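 active means z-score of at least 1.8 in each of two replicates, scored against plate mean and spread of sample wells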;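 further: positive z means more ATP and so rescue of galactose-driven cybrid death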). Particulars: complex I mutant cybrid cells, 72 h, stronger effect = higher value.
A short description of experiment [4]: survival rescue of mitochondrial mutant cells in low glucose, primary screen, MELAS cybrids, Rieske KO mouse fibroblasts, CellTiter-Glo (AID 1508586;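 active means mean z-score across replicates of 1.96 or higher in either the MELAS or the Rieske mutant cell line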;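 further: z relative to plate mean and SD of compound and empty wells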).
Experiment [5] in a line: liver-stage malaria parasite growth inhibition, primary screen, cell-based, HepG2, luciferase luminescence, HepG2 viability (AID 624349; in the data active means parasite load remaining mostly below about 12%, no sharp cut-off; inactive means mostly above about 10%;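 further: 100% = mean of DMSO negative control wells on the same plate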). The following applies: P. berghei liver stage in HepG2, luciferase luminescence, concentration not given here; parasite load remaining: stronger effect = lower value; viability: measured here: HepG2 viability without parasites.
Experiment [6] is described as follows: modifiers of HSF1 nuclear foci, imaging, Selleck Cancer Library (AID 1347162; in the data active means plate-normalised HSF1 focus index below about 0.46). The following applies: human cells, at 10 µM; SSMD: measured here: HSF1 foci SSMD mean; cell count: measured here: cell number; plate-normalised HSF1 focus index: stronger effect = lower value.
[7] abbreviates: stronger effect = lower value, cell number ratio, induced over uninduced.
Where [8] appears, read: measured here: relative caspase fold change +Dox/-Dox.
Where [9] appears, read: measured here: total cells with miR-34 induction, stronger effect = lower value.
[10] abbreviates: measured here: total cells without miR-34 induction.
The mark [11] stands for this setting: MELAS cybrid survival, CellTiter-Glo 48 h, stronger effect = higher value.
Where [12] appears, read: Rieske KO mouse fibroblast survival, CellTiter-Glo 72 h.

Where “and” joins values, the source holds several entries; their conditions need not be identical. Equal entries are not always repeated. Calls of active or inactive are those of the source.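 How the source made its calls, unless noted: active means compounds whose cell count with miR-34 switched on is under 0.7 times the count with it off; inactive means the rest.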

Turning to `c1cc2c(cc1C1CCCCC1)c1c3n2CCNC3CCC1` (stereo unspecified), the remaining activity in experiment [1] is 102% (inactive). Further, the fold change was 1.06 (inactive) in experiment [2] (setting [7]) and 1.07 in experiment [2] (setting [8]). The cell count is 430 in experiment [2] (setting [9]) and 406 in experiment [2] (setting [10]). Besides, the z-score in experiment [3] was -1.23 (inactive).

For the molecule `CCS(=O)(=O)N1CCC[C@@H]2CN3CCc4cc(OC)ccc4[C@@H]3C[C@@H]21`, in experiment [1], the remaining activity was 87.2% (inactive). In addition, the fold change in experiment [2] (setting [7]) is 0.945 (inactive); in experiment [2] (setting [8]), 0.859. The cell count was 8340 in experiment [2] (setting [9]) and 8820 in experiment [2] (setting [10]). For the same molecule, the z-score in experiment [3] was 0.46 (inactive).

Consider `CN(Cc1ccccc1)C(=O)[C@H](Cc1ccc2ccccc2c1)NC(=O)[C@@H]1C[C@@H](O)CN1C(=O)c1cn(C)c2ccccc12`, for which, in experiment [1], the remaining activity was 102% (inactive). Also, the fold change is 0.957 (inactive) in experiment [2] (setting [7]) and 1.21 in experiment [2] (setting [8]). Also, the cell count in experiment [2] (setting [9]) was 6080; in experiment [2] (setting [10]), 6350. Also, the z-score in experiment [3] was 3.41 (active).

On to `CCCCc1nn(-c2ccccc2C(F)(F)F)c(=O)n1Cc1ccc(-c2ccccc2S(=O)(=O)NC(=O)c2sccc2C)cc1`, for which the remaining activity in experiment [1] is 91.8% (inactive). Besides, the fold change in experiment [2] (setting [7]) was 0.921 (inactive); in experiment [2] (setting [8]), 1.21. The cell count in experiment [2] (setting [9]) is 7450; in experiment [2] (setting [10]), 8080. Besides, in experiment [3], the z-score is 4.89 (active).

In the case of `Nc1c(S(=O)(=O)O)cc(Nc2cccc3ccccc23)c2c1C(=O)c1ccccc1C2=O`, the remaining activity in experiment [1] was 109% (inactive). Besides, the fold change in experiment [2] (setting [7]) is 0.981 (inactive); in experiment [2] (setting [8]), 1.43. The cell count in experiment [2] (setting [9]) was 9410; in experiment [2] (setting [10]), 9590. Further, the z-score in experiment [3] was 3.16 (active).

Regarding `COc1cc(NC(=O)c2ccccn2)ccc1Cl`, in experiment [1], the remaining activity was 122% (inactive). For the same molecule, the fold change in experiment [2] (setting [7]) was 1.03 (inactive) and 0.942 (inactive); in experiment [2] (setting [8]), 0.59 and 1.55. Moreover, the cell count is 7300 and 8170 in experiment [2] (setting [9]); 7110 and 8670 in experiment [2] (setting [10]). Also, the z-score in experiment [4] (setting [11]) is 0.202 (inactive); in experiment [4] (setting [12]), 0.293; in experiment [3] it was 1.19 (inactive).

As to `COC(=O)[C@H]1C2C[C@H]3c4[nH]c5ccccc5c4CCN3C[C@H]2CC[C@@H]1O` (stereo partly specified), in experiment [1], the remaining activity is 106% (inactive). For the same molecule, the figures for the fold change in experiment [2] (setting [7]) and in experiment [2] (setting [8]) were 0.968 (inactive) and 0.826, respectively. In addition, the cell count in experiment [2] (setting [9]) was 8540; in experiment [2] (setting [10]) it was 8820. In experiment [3], the z-score is -0.115 (inactive).

Turning to `Cc1ccccc1N1CCN(S(=O)(=O)CC23CCC(C[C@@H]2NC(=O)[C@@H](N)CCS(C)(=O)=O)C3(C)C)CC1` (stereo partly specified), in experiment [1], the remaining activity is 82.6% (inactive). Besides, the results for the fold change in experiment [2] (setting [7]) and in experiment [2] (setting [8]) were 0.868 (inactive) and 1.54, respectively. For the same molecule, the values for the cell count in experiment [2] (setting [9]) and in experiment [2] (setting [10]) were 7420 and 8540, respectively. The z-score in experiment [3] is -0.14 (inactive).

With `Cc1ccc(Sc2cncc3sc(C(N)=O)cc23)cc1`, the remaining activity in experiment [1] is 99.8% (inactive). The fold change was 0.867 (inactive) and 0.873 (inactive) in experiment [2] (setting [7]); 2.32 and 1.58 in experiment [2] (setting [8]). For the same molecule, the cell count was 7640 and 7700 in experiment [2] (setting [9]); 8800 and 8820 in experiment [2] (setting [10]). In addition, the z-score in experiment [4] (setting [11]) is -0.504 (inactive); in experiment [4] (setting [12]) it was -0.347; in experiment [3] it was -0.625 (inactive).

Consider `CNC(CC(=O)O)C(=O)O` (stereo unspecified), for which, in experiment [1], the remaining activity was 97.3% (inactive). In addition, the fold change was 0.825 (inactive) and 1.05 (inactive) in experiment [2] (setting [7]); 1.55 and 0.67 in experiment [2] (setting [8]). Also, the cell count in experiment [2] (setting [9]) is 8200 and 8440; in experiment [2] (setting [10]), 9940 and 8040. In addition, the z-score is -0.165 (inactive) in experiment [4] (setting [11]), -0.287 in experiment [4] (setting [12]) and 0.29 (inactive) in experiment [3].

`CCCCCCCCCCCCCCCCn1cc[n+](Cc2ccccc2)c1C`: in experiment [5], the parasite load remaining is 41.6% (inactive). In addition, the viability in experiment [5] is 156%. The remaining activity in experiment [1] was 93.9% (inactive). Also, the fold change was 0.951 (inactive) and 0.701 (inactive) in experiment [2] (setting [7]); 0.478 and 0.77 in experiment [2] (setting [8]). For the same molecule, the cell count in experiment [2] (setting [9]) is 1020 and 275; in experiment [2] (setting [10]), 1080 and 392. Moreover, the figures for the z-score in experiment [4] (setting [11]), in experiment [4] (setting [12]) and in experiment [3] were 0.978 (inactive), -3.72 and -0.7 (inactive), respectively.

`COc1cc2ncnc(Nc3ccc(Cl)cc3F)c2cc1OC`: the remaining activity in experiment [1] was 98.6% (inactive). Also, the fold change in experiment [2] (setting [7]) was 0.989 (inactive) and 1 (inactive); in experiment [2] (setting [8]), 0.8 and 1.6. The cell count in experiment [2] (setting [9]) was 5840 and 6100; in experiment [2] (setting [10]), 5900 and 6080. Besides, the z-score in experiment [4] (setting [11]) is -0.209 (inactive); in experiment [4] (setting [12]), -0.0991; in experiment [3] it was 0.365 (inactive).

In the case of `O=C1C(=O)N(Cc2ccc(Cl)c(Cl)c2)c2ccccc21`, in experiment [1], the remaining activity is 89.3% (inactive). Further, the fold change in experiment [2] (setting [7]) is 0.946 (inactive) and 0.932 (inactive); in experiment [2] (setting [8]), 0.72 and 1.49. Also, the cell count in experiment [2] (setting [9]) was 8180 and 7960; in experiment [2] (setting [10]) it was 8650 and 8540. For the same molecule, the figures for the z-score in experiment [4] (setting [11]), in experiment [4] (setting [12]) and in experiment [3] were -0.161 (inactive), -0.14 and -0.685 (inactive), respectively.

As to `O=C1c2ccccc2CCC1CNCCc1ccc(O)cc1` (stereo unspecified), in experiment [1], the remaining activity was 104% (inactive). Moreover, the fold change was 0.994 (inactive) in experiment [2] (setting [7]) and 0.835 in experiment [2] (setting [8]). Further, the cell count in experiment [2] (setting [9]) turned out to be 8920; in experiment [2] (setting [10]), 8970. In experiment [3], the z-score is -1.23 (inactive).

Regarding `Ic1cc(-c2ccccc2)ncn1`, the remaining activity in experiment [1] is 120% (inactive). Moreover, the fold change is 0.965 (inactive) in experiment [2] (setting [7]) and 1.73 in experiment [2] (setting [8]). Further, the cell count turned out to be 8200 in experiment [2] (setting [9]) and 8500 in experiment [2] (setting [10]). Further, the z-score in experiment [3] was 0.11 (inactive).

As for `Cc1nn(-c2ccccc2)c(C)c1/C=N/N1CCN(Cc2ccccc2)CC1`, the remaining activity in experiment [1] was 122% (inactive). The fold change was 1.03 (inactive) in experiment [2] (setting [7]) and 0.466 in experiment [2] (setting [8]). In addition, the cell count came out at 8730 in experiment [2] (setting [9]), 8510 in experiment [2] (setting [10]) and 6930 in experiment [6]. The molecule also had an SSMD in experiment [6] of 3.26. Moreover, the plate-normalised HSF1 focus index in experiment [6] was 1.18 (inactive). Also, the z-score in experiment [3] is -0.095 (inactive).

For `O=C(O)COc1ccc(OCCNC[C@@H](O)COc2ccccc2)cc1`, the remaining activity in experiment [1] is 89.3% (inactive). For the same molecule, the fold change in experiment [2] (setting [7]) was 0.984 (inactive); in experiment [2] (setting [8]), 1.02. The cell count stood at 8850 in experiment [2] (setting [9]) and 8990 in experiment [2] (setting [10]). Also, the z-score in experiment [3] is 0.955 (inactive).

On to `CCOc1ccccc1O[C@H](c1ccccc1)[C@H]1CNCCO1` (racemic), for which the remaining activity in experiment [1] is 119% (inactive). In addition, the fold change was 0.937 (inactive) in experiment [2] (setting [7]) and 0.923 in experiment [2] (setting [8]). Also, the cell count in experiment [2] (setting [9]) came to 7740; in experiment [2] (setting [10]) it was 8260. Further, in experiment [3], the z-score was -0.36 (inactive).

Turning to `CN1C[C@H]2c3ccccc3Oc3ccc(Cl)cc3[C@@H]2C1` (racemic), the remaining activity in experiment [1] is 109% (inactive). The fold change is 0.868 (inactive) in experiment [2] (setting [7]) and 2.03 in experiment [2] (setting [8]). The cell count in experiment [2] (setting [9]) is 5560; in experiment [2] (setting [10]) it was 6410. The z-score in experiment [3] was -0.745 (inactive).
